Values joined by “and” are separate entries in the source; they are usually repeats but may differ in a detail not shown here. Equal entries are not always repeated. Results filed as inconclusive are left out. Active and inactive are the calls of the source. Unless noted, calls come from the whole dose curve; as a rule, active = well fitted curve in the direction sought with a large enough effect; inconclusive = small, poorly fitted or top-dose-only effect, or another doubt; inactive = no such curve, though single readings can be large; an effect the other way counts as inactive or inconclusive.
Columns and labels:
[1] = qHTS Assay for Lipid Storage Modulators (AID 1519; calls by dose curve; for activity change, negative = inhibition: % is set by controls: 0 for no effect and ±100 for the full control effect); conditions: Drosophila S3 cells, BODIPY lipid droplet/cell ratio, laser cytometry, cells loaded with oleic acid; for activity change, negative = inhibition: at 57.5 µM (top of the series)
In short: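 Cells seeded at 5,000 per well were treated with compounds over a concentration series and loaded with oleic acid (400 uM, as added). Lipid droplet fluorescence (488 nm excitation, 500-530 nm channel) was read by laser-scanning cytometry and normalized to 20 uM Triacsin C.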

[2] = Cell Viability - LYMP2-025 (AID 976); conditions: LYMP2-025 lymphoblastoid cell viability; series mostly up to 92.2 µM;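 note: plate controls were DMSO only for no effect and tetraoctylammonium bromide control for full effect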
In short: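 Human lymphoblastoid LYMP2-025 cells, 2500/well, exposed 24 h at 37 C in complete medium in 1536-well qHTS. Viability as cellular ATP by CellTiter-Glo luminescence; AC50 from Hill fits of concentration-response data.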

[3] = Cell Viability - LYMP2-002 (AID 977); conditions: LYMP2-002 lymphoblastoid cell viability, qHTS; series mostly up to 92.2 µM;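 note: compound exposure lasted 24 h at 37 °C; plate controls were DMSO only for no effect and 92 µM tetraoctylammonium bromide for full effect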
In short: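 Human lymphoblastoid LYMP2-002 cells, 2500 per well, exposed to compounds for 24 h at 37 C in complete medium; viability read as intracellular ATP by CellTiter-Glo luminescence, AC50 from Hill fits.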

[4] = Cell Viability - LYMP2-006 (AID 978); conditions: LYMP2-006 lymphoblastoid cell viability, qHTS; series mostly up to 92.2 µM; note: % is set by controls: 0 for no effect and ±100 for the full control effect; nearly all actives have a fitted effect of over 60% in size
In short: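 Human lymphoblastoid cells (LYMP2-006), 2500/well in complete medium, were treated with compound for 24 hr at 37 C. Cellular ATP was read by CellTiter-Glo luminescence after 30 min, and AC50 values came from Hill-equation fits of concentration-response data.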

[5] = Cell Viability - LYMP2-007 (AID 979); conditions: LYMP2-007 lymphoblastoid cell viability; series mostly up to 92.2 µM;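 note: cells exposed to compound for 24 h before reading; 0% = DMSO only and the negative end = 92 µM tetraoctylammonium bromide; nearly all actives have a fitted effect of over 60% in size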
In short: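 Human lymphoblastoid LYMP2-007 cells (2500/well) preincubated 5 h at 37 C, then treated 24 h at 37 C in complete medium. Viability by CellTiter-Glo ATP luminescence after 30 min at room temperature; AC50 from Hill fits.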

[6] = Cell Viability - LYMP2-008 (AID 980); conditions: LYMP2-008 lymphoblastoid cell viability, qHTS; series mostly up to 92.2 µM; note: % is set by controls: 0 for no effect and ±100 for the full control effect; nearly all actives have a fitted effect of over 60% in size
In short: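 LYMP2-008 lymphoblastoid cells (2500/well) plated 5 h, then treated 24 h at 37 C in complete medium. Viability read as intracellular ATP by CellTiter-Glo luminescence after 30 min at room temperature; AC50 from Hill fits.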

[7] = Cell Viability - LYMP2-010 (AID 981); conditions: LYMP2-010 lymphoblastoid cell viability, qHTS; series mostly up to 92.2 µM; note: % is set by controls: 0 for no effect and ±100 for the full control effect; nearly all actives have a fitted effect of over 55% in size
In short: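 Human lymphoblastoid LYMP2-010 cells (2500/well) treated 24 h at 37 C in complete medium; viability read as intracellular ATP by CellTiter-Glo luminescence. AC50 from Hill fits of concentration-response data; tetraoctylammonium bromide positive control.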

[8] = Cell Viability - LYMP2-012 (AID 982); conditions: LYMP2-012 lymphoblastoid cell viability qHTS; series mostly up to 92.2 µM;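 note: cellular ATP by luciferase luminescence where a drop means cytotoxicity; cells exposed to compound for one day before reading; 0% = DMSO only and full loss = 92 µM tetraoctylammonium bromide; nearly all actives have a fitted effect of over 55% in size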
[9] = Cell Viability - LYMP2-014 (AID 983); conditions: LYMP2-014 lymphoblastoid cells, viability qHTS; series mostly up to 92.2 µM;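 note: plate controls were DMSO only for no effect and 92 µM tetraoctylammonium bromide for full effect; nearly all actives have a fitted effect of over 50% in size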
In short: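 LYMP2-014 human lymphoblastoid cells, 2500/well, treated 24 h at 37 C in complete medium; viability by CellTiter-Glo ATP luminescence after 30 min at room temperature. AC50 from Hill fits of qHTS concentration-response; tetraoctylammonium bromide positive control.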

[10] = Cell Viability - LYMP2-016 (AID 984); conditions: LYMP2-016 lymphoblastoid cell viability, qHTS; series mostly up to 92.2 µM; note: % is set by controls: 0 for no effect and ±100 for the full control effect; nearly all actives have a fitted effect of over 55% in size
In short: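 Human lymphoblastoid LYMP2-016 cells, 2500 per well, treated with compounds for 24 h at 37 C. Viability read as intracellular ATP by CellTiter-Glo luminescence after 30 min at room temperature; AC50 from Hill fits of concentration-response.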

[11] = Cell Viability - LYMP2-018 (AID 985); conditions: LYMP2-018 lymphoblastoid cells, viability (qHTS); series mostly up to 92.2 µM;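 note: compound exposure lasted 24 hr at 37 °C; plate controls were DMSO only for no effect and tetraoctylammonium bromide at 92 µM for full effect; nearly all actives have a fitted effect of over 50% in size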
In short: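 Human lymphoblastoid LYMP2-018 cells, 2500/well, settled 5 hr at 37 C then exposed to compound 24 hr at 37 C; intracellular ATP measured by CellTiter-Glo luminescence. AC50 from Hill-equation concentration-response fits.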

[12] = Cell Viability - LYMP2-020 (AID 986); conditions: series mostly up to 92.2 µM;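 note: plate controls were DMSO only for no effect and tetraoctylammonium bromide at 92 µM for full effect; nearly all actives have a fitted effect of over 55% in size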
In short: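 Human lymphoblastoid LYMP2-020 cells (2500/well) preincubated 5 h at 37 C, then treated 24 h at 37 C. Viability measured as intracellular ATP by CellTiter-Glo luminescence after 30 min at room temperature; AC50 from Hill fits.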

[13] = Cell Viability - LYMP2-022 (AID 987); conditions: LYMP2-022 lymphoblastoid cell viability; series mostly up to 92.2 µM
In short: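 LYMP2-022 lymphoblastoid cells (2500/well, complete medium) were treated with compounds for 24 hours at 37 C; intracellular ATP was then read by CellTiter-Glo luminescence after 30 min at room temperature. AC50 values were derived from Hill-equation fits.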

[14] = Cell Viability - LYMP2-024 (AID 988); conditions: LYMP2-024 lymphoblastoid cell viability; series mostly up to 92.2 µM;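 note: plate controls were DMSO only for no effect and 92 µM tetraoctylammonium bromide for full effect; nearly all actives have a fitted effect of over 60% in size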
In short: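 Human lymphoblastoid LYMP2-024 cells (2500/well) rested 5 hr, then treated with compound for 24 hr at 37 C in complete medium. Viability was measured as intracellular ATP by CellTiter-Glo luminescence. AC50 values came from Hill-equation fits.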

[15] = Cell Viability - LYMP2-026 (AID 989); conditions: LYMP2-026 lymphoblastoid cell viability, qHTS; series mostly up to 92.2 µM; note: % is set by controls: 0 for no effect and ±100 for the full control effect; nearly all actives have a fitted effect of over 50% in size
In short: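 Human lymphoblastoid LYMP2-026 cells, 2500/well, exposed to compound 24 h at 37 C in complete medium. Viability as intracellular ATP by CellTiter-Glo luminescence; AC50 from Hill fits of qHTS concentration-response.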

[16] = Cell Viability - LYMP1-002 - Assay at 24 hr (AID 993); conditions: LYMP1-002 lymphoblastoid cells viability; series mostly up to 92.2 µM; note: % is set by controls: 0 for no effect and ±100 for the full control effect
In short: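 Human lymphoblastoid LYMP1-002 cells (2500/well) treated 24 h at 37 °C; viability as intracellular ATP by CellTiter-Glo luminescence. Tetraoctylammonium bromide as positive control; AC50 from Hill-equation fits of qHTS concentration-response.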

[17] = Cell Viability - LYMP1-002 - Assay at 40 hr (AID 994); conditions: LYMP1-002 lymphoblastoid cell viability; series mostly up to 92.2 µM
In short: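 LYMP1-002 human lymphoblastoid cells (2500/well, complete medium) were treated with compounds for 40 hr at 37 C. Intracellular ATP was measured by CellTiter-Glo luminescence, and AC50 values came from Hill-equation fits of concentration-response data; tetraoctylammonium bromide was the positive control.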

[18] = molecular target: Alpha-galactosidase A (Homo sapiens) (UniProt P06280); experiment: Counterscreen for Glucocerebrosidase Inhibitors: qHTS Assay for Human alpha-Galactosidase at pH 4.5 (AID 992); conditions: purified enzyme, fluorogenic substrate; series mostly up to 76.9 µM; note: 0% is about no effect
In short: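 Enzyme at 2 nM final was combined with compound (0.7 nM to 77 uM) and 80 uM 4-methylumbelliferyl alpha-D-galactopyranoside in 50 mM citric acid, 0.005% Tween-20, pH 4.5. After 20 min at room temperature, fluorescence was read (Ex 365/Em 440 nm); AC50 came from Hill fits.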

[19] = molecular target: alpha-glucosidase (Oryza sativa, rice) (UniProt Q653V4); experiment: Counterscreen for Glucocerebrosidase Inhibitors: qHTS Assay for Rice alpha-Glucosidase at pH 5.0 (AID 997); conditions: rice alpha-glucosidase enzyme activity; series mostly up to 76.9 µM;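 note: 0% = full activity with enzyme and -100% = basal without enzyme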
In short: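 Rice alpha-glucosidase (4 nM final) with 400 uM 4-methylumbelliferyl-alpha-D-glucopyranoside in citrate buffer pH 5.0, 20 min at room temperature, stopped at pH 10; fluorescence 365/440 nm, compounds 0.7 nM–77 uM, AC50 from Hill fits.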

[20] = Validation of Assay for Modulators of Lamin A Splicing (AID 1459; active = well fitted curve in the direction sought with a large enough effect in the signal ratio; the % refers to the signal ratio;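 note: cells exposed to compound for two days before reading; 0% is about no effect; ratio rise marks activators and ratio drop marks inhibitors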); conditions: Lamin A splicing dual RFP/GFP fluorescence reporter; series mostly up to 9.22 µM
In short: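 S3 HeLa stably expressing lamin A-EGFP splicing minigene and DsRed2, 600 cells/well in Opti-MEM with 2% FBS, treated 48 h at 37C; laser-scanning cytometry gives GFP/RFP total intensity ratio; ancitabine positive control, 0.5% DMSO vehicle.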

[21] = measured here: cell count channel max response
[22] = measured here: lipid channel max response

Chain of Alpha-galactosidase A (Homo sapiens) (P06280 whole entry, looked up): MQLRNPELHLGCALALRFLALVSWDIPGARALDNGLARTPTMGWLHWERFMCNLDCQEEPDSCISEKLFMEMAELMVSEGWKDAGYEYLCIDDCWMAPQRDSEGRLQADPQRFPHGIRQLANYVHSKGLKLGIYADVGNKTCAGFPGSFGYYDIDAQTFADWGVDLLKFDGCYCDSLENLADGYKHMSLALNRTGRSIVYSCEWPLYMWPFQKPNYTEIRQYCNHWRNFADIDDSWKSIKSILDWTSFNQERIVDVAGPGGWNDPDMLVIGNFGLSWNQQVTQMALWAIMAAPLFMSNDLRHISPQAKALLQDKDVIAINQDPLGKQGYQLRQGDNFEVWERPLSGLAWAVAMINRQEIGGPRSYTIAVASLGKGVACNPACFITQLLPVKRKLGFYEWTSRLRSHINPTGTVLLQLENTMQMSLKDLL

C1CNCCN1
6.29%: max response [1, 21]
inactive: activity change, negative = inhibition [1] 8.66%
18.5%: max response [1, 22]

CCCCCCCCCC(=O)O
inactive: outcome [2] | outcome [3] | outcome [4] | outcome [5] | outcome [6] | outcome [7] | outcome [8] | outcome [9] | outcome [10] | outcome [11] | outcome [12] | outcome [13] | outcome [14] | outcome [15] | outcome [16] | outcome [17]

O=C(O)CC(O)(CC(=O)O)C(=O)O
inactive: outcome [2] | outcome [3] | outcome [4] | outcome [8] | outcome [9] | outcome [10] | outcome [11] | outcome [12] | outcome [13] | outcome [15] | outcome [16] | outcome [17] | activity change, negative = inhibition [1] -0.75%
14.5%: max response [1, 21]
16%: max response [1, 22]

C=Cc1ccccc1
inactive: outcome [2] | outcome [3] | outcome [4] | outcome [5] | outcome [6] | outcome [7] | outcome [10] | outcome [11] | outcome [14] | outcome [15] | outcome [16] | outcome [17]

NCCCC(=O)O
inactive: outcome [18] | outcome [19] | outcome [20] | activity change, negative = inhibition [1] -0.209% and 6.45% and 0.252%
-6.14% and 11.3% and -29.6%: max response [1, 22]
-9.18% and 2.91% and -17.1%: max response [1, 21]

COC(C)=O
inactive: outcome [2] | outcome [3] | outcome [4] | outcome [5] | outcome [6] | outcome [7] | outcome [8] | outcome [9] | outcome [10] | outcome [11] | outcome [12] | outcome [13] | outcome [14] | outcome [15] | outcome [16] | outcome [17]

CN(C)Cc1ccccc1
inactive: outcome [2] | outcome [3] | outcome [4] | outcome [5] | outcome [6] | outcome [7] | outcome [8] | outcome [9] | outcome [10] | outcome [11] | outcome [12] | outcome [13] | outcome [14] | outcome [15] | outcome [16] | outcome [17]

CN[C@H]1CC[C@@H](c2ccc(Cl)c(Cl)c2)c2ccccc21
inactive: outcome [18] | outcome [19]

CCCCCCCCCCCCCCCC(=O)OC/C=C(C)/C=C/C=C(C)/C=C/C1=C(C)CCCC1(C)C
14%: max response [1, 22]
inactive: activity change, negative = inhibition [1] 3.99%
7.5%: max response [1, 21]

Cc1ccc(OC[C@H](O)[C@H](C)NC(C)C)c2c1CCC2
7.78%: max response [1, 22]
inactive: outcome [18] | outcome [19] | activity change, negative = inhibition [1] -0.878%
5.72%: max response [1, 21]
